Measured values from paper PMC4336329 (PLoS ONE, 2015).
Hit rate of the full screen: of about 310,000 compounds, about 14,000 (4.5%) showed an effect of 50% or more. Effects have a minus sign here. The full list was thinned out, with strong results kept by preference.

Each compound was assayed against human ether-à-go-go-related gene (hERG) potassium channel (human, UniProt Q12809) (assay: primary screen, population patch clamp on CHO cells stably expressing hERG; higher = less effect of the substance).
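Also: peak tail current of the secondary pulse compared with the same well before compound.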

Chain of human ether-à-go-go-related gene (hERG) potassium channel (Q12809 whole entry, looked up): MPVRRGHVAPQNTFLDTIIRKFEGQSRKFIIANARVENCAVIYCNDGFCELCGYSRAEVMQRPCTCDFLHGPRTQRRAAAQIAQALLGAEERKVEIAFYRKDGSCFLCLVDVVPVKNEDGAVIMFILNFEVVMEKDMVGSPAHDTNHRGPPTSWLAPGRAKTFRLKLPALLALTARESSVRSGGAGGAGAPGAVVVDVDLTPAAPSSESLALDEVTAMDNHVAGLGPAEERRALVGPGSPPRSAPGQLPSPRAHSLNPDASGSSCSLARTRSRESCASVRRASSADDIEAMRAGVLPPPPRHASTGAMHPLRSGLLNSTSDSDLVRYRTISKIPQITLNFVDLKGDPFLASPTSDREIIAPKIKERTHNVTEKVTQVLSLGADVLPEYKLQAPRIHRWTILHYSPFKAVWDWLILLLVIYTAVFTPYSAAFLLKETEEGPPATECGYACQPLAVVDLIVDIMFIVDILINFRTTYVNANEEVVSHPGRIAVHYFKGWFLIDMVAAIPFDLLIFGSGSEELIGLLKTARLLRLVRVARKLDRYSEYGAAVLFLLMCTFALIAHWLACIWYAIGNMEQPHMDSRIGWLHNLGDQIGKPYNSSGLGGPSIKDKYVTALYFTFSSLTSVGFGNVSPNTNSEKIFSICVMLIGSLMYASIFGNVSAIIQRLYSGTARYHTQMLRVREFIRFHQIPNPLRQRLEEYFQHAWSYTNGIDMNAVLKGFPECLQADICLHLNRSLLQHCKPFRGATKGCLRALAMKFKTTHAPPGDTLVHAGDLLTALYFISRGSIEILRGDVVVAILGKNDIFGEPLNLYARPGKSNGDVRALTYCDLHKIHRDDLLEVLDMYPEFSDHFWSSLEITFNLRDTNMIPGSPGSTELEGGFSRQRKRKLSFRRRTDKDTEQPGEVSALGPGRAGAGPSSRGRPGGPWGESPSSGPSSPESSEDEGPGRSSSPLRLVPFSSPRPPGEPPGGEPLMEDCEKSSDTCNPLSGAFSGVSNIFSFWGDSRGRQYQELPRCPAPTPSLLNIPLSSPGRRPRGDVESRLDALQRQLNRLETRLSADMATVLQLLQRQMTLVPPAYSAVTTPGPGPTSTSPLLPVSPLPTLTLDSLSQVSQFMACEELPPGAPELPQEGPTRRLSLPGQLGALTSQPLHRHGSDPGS

SMILES | hERG current change (%, negative = inhibition) at 10uM [%]
COc1ccc(OC)c(CNC(=O)C2CCN(S(=O)(=O)N3CCC(C)CC3)CC2)c1 | -31.8
COc1ccc(NC(=O)c2nn(C)c(=O)c3ccccc23)cc1S(=O)(=O)Nc1ccccc1Cl | 26
CCCCCc1cc(=O)oc2c(C(CCN3CCCCC3)c3ccc4c(c3)OCO4)c(OC)cc(OC)c12 (centres unmarked) | -54.3
Cc1ccc(CNC(=O)c2ccc3c(=O)n(CC4CCCO4)c(=S)[nH]c3c2)cc1 (centres unmarked) | -9.6
O=C1COc2ccc3ccccc3c2CN1 | 6.37
OCC1(Cc2ccccc2)CCN(C2CCN(c3ccc(F)c(F)c3)CC2)CC1 | -112
CCOC(=O)c1cc(-c2ccccc2)nc2c1c(C)nn2-c1ccccn1 | -6.42
O=c1c2ccccc2nc2n1CCCCC2 | -4.17
NC(=O)c1cc([N+](=O)[O-])c(Cl)cc1NCc1cccnc1 | -8.53
Cc1cc(NC(=O)CCN2CCC(C(N)=O)CC2)ccc1Br | -26.7
COC(=O)c1ccc(NC(=O)c2ccccc2N(C)S(=O)(=O)c2ccccc2)cc1 | 16.3
COc1ccc(CNC(=O)C/C(C)=N/NC(=O)c2ccc(OC)cc2OC)cc1 | -10.5
COc1ccc(-c2[nH]ncc2CN2CCC(OCc3cccnc3)CC2)c(F)c1 | -37.1
CCOc1ccc(-n2cc(-c3ccccc3)c3c(=O)[nH]cnc32)cc1 | 17.2
CCOC(=O)N1CCC(NC(=O)c2cc(C(=O)Nc3ccc(S(=O)(=O)N4CCCCC4)cc3)ccc2CO)CC1 | 34.2
CCC(C)[C@H](NC(=O)OC(C)(C)C)C(=O)N/N=C/c1ccc2cc(OC)ccc2n1 (some centres unmarked) | -13.7
O=C(Nc1ccccc1Oc1cccnc1)C1CCCN(C/C=C/c2ccc(F)cc2)C1 (centres unmarked) | -76.9
Oc1c(C=NCc2ccncc2)sc2ccccc12 | -38.4
COc1cccc(NC(C)(C)c2nnnn2-c2c(C)cccc2C)c1 | -63.4
Clc1ccc(CSc2nnc(-c3cccnc3)n2Cc2ccco2)c(Cl)c1 | -68.7
c1ccc(CN2CCN(CCCNc3ccc4nnc(-c5ccccc5)n4n3)CC2)cc1 | -59.7
O=C(CSc1nnc2ccc(-c3cccnc3)nn12)Nc1ccc(F)cc1F | -64.9

SMILES | hERG current change (%, negative = inhibition) at 10uM [%]
COC(=O)c1sccc1NC(=O)c1c(F)c(F)c(F)c(F)c1F | 27
Cc1ccc(-c2nnc(Nc3ccc4c(c3)nc(C)n4C)c3ccccc23)cc1 | 5.03
Cc1cccc(C(=O)NNC(=O)c2ccc(O)cc2)c1 | -2.31
COc1cc(OC)cc(-c2cc3nc(C)c(CCC(=O)NC(C)CCc4ccco4)c(C)n3n2)c1 (centres unmarked) | -58.4
COc1cnc(-c2ccccn2)nc1Oc1ccccc1 | -72.8
COc1cc(NC(=O)CN2CCN(c3ccccc3F)CC2)c(C)cc1[N+](=O)[O-] | 28.2
Cc1ccccc1OC1CCN(C(=O)C2CCC(=O)N(C3CCCC3)C2)CC1 (centres unmarked) | 3.16
O=C(O)C1C2CCC(O2)C1C(=O)Nc1ccc(F)c(F)c1 (centres unmarked) | 26.5
COc1ccc(-c2cc(C(F)(F)F)n3ncc(C(=O)N(C)Cc4ccccc4)c3n2)cc1 | -17
COc1cc(OC)cc(C(=O)N[C@H](C(=O)Nc2cc(C)cc(C)c2)C(C)C)c1 | -54.7
O=c1ccnc(NCCc2ccccc2)[nH]1 | 12.7
CSc1n[nH]c(NCc2cccs2)n1 | 8.8
CC(C)C(=O)Nc1cccc(NC(=O)c2cccc([N+](=O)[O-])c2)c1 | -30.9
O=C(NCc1ccc2c(c1)OCO2)C1CCCN1C(=O)Nc1cccc(Cl)c1 (centres unmarked) | -25.4
CCCN1C2=NCCCN2c2ccccc21.Cl | -9.58
Cc1ccc(NC(=O)/C=C/c2ccc3c(c2)OCO3)cc1S(=O)(=O)N1CCOCC1 | -13
c1ccc2[nH]c(CSc3ncnc4c3oc3ccccc34)nc2c1 | -21.4
CCOc1cc(/C=N/NC(=O)c2nn(C)cc2Br)ccc1OCc1ccccc1Cl | -14.7
COc1ccc(CN2CCN(C(=O)c3cccs3)CC2)cc1Br | -24.4
COc1ccc(Cc2nnc(SCC(=O)N3CCCC3)o2)cc1 | 2.54
O=C1N=C(N2CCN(c3ccccc3)CC2)S/C1=C\c1ccco1 | -66.1
COc1ccccc1NC(=O)N1CCN(c2ncccn2)CC1 | 6.96

SMILES | hERG current change (%, negative = inhibition) at 10uM [%]
OCC1(Cc2ccc(F)cc2)CCCN(Cc2ccc(F)cc2Cl)C1 (centres unmarked) | -2.59
COCc1c(C(=O)N2CCN(Cc3ccc4c(c3)OCO4)CC2)oc2ccccc12 | -40.8
O=C(CSc1nnc(-c2cccs2)n1-c1ccccc1)NCc1ccco1 | -73
Cc1sc(NC(=O)c2ccco2)c(CN2CCCCC2)c1C | -49.9
O=C(Cc1ccc(Cl)cc1)Nc1ccc(SC(F)F)cc1 | -1.83
CCC(C)[C@H](NC(=O)NCc1ccc(OC)c(OC)c1)C(=O)O (some centres unmarked) | 7.82
O=c1[nH]nc(Sc2ncnc3sccc23)n1CCc1ccccc1 | -18.3
O=C(NN1C(=O)c2ccccc2NC1c1ccc([N+](=O)[O-])o1)c1ccccc1 (centres unmarked) | -9.78
O=c1[nH]c(=O)n(Cc2ccc(Oc3ccccc3)cc2)cc1Br | -1.61
O=C(c1cc([N+](=O)[O-])ccc1Cl)N1CCN(c2ccc(F)cc2)CC1 | -27.9
O=C(N/N=C/c1cccnc1)c1ccccc1Cl | 14.2
CCCN1C(=O)COc2ccc(C(=O)c3ccccc3C(=O)O)cc21 | 17.7
N/C(=N\OC(=O)CSc1ccccc1)c1ccccn1 | 6.31
O=C(CSc1nc2c(c(=O)n1-c1ccc(F)cc1)SCC2)NCC1CCCO1 (centres unmarked) | -2.45
COC(=O)Cc1ccc(NC(=S)NCc2ccc(F)cc2)cc1 | -74.4
O=C(c1ccccc1)c1c[nH]c2ccccc12 | 14.6
Cc1ccsc1C(=O)C1CCCN(Cc2cnn(C)c2)C1 (centres unmarked) | 12
O=C(Nc1cc(S(=O)(=O)N2CCCCC2)ccc1Oc1ccccc1)C1=COCCO1 | -10.6
Cl.NC(=O)C1CCN(C(c2ccccc2F)c2nnnn2Cc2ccco2)CC1 (centres unmarked) | 11.1
O=C(NCCCN1CCCCCC1)c1ccc(N2CCCC2=O)cc1 | 16.4
O=C(Nc1cccc(S(=O)(=O)N2CCCC2)c1)c1cccc(S(=O)(=O)N2CCOCC2)c1 | -15.5
Nc1nc(COC(=O)C2CC(=O)N(Cc3ccccc3Cl)C2)nc(Nc2ccccc2)n1 (centres unmarked) | -55.6

SMILES | hERG current change (%, negative = inhibition) at 10uM [%]
O=S(=O)(Nc1ccc2ccccc2c1)c1ccccc1 | 1.5
COc1cccc(COCC(O)CN2CCC(C(N)=O)CC2)c1 (centres unmarked) | 12.3
Cc1sc2ncn(/N=C/c3ccco3)c(=O)c2c1C | -2.43
CC(=O)N1CCOc2ccc(S(=O)(=O)NCCc3ccc(S(N)(=O)=O)cc3)cc21 | 12.2
Cc1cccc(NS(=O)(=O)c2c(C(=O)N3CCCC3)c(C)n(C)c2C)c1 | 18.1
Cc1nn(S(=O)(=O)c2ccccc2)c(C)c1Sc1ccc([N+](=O)[O-])cc1 | -6.26
O=C(Oc1ccc2ccccc2c1)c1ccco1 | 5.27
Cc1nn(C)c(C)c1S(=O)(=O)N1CCCC(C(=O)NCCc2ccc(Cl)cc2)C1 (centres unmarked) | -0.523
COc1ccc(C2=NS(=O)(=O)N(C)C(C(=O)NCc3ccc(F)cc3)=C2)cc1OC | -59
c1ccc(-c2nnc3sc(Cc4cccs4)nn23)cc1 | -30.8
O=C(Nc1ccccc1C(=O)Nc1ccccn1)c1ccc([N+](=O)[O-])cc1 | -18
Cc1ccc(NC(=O)C(C)Sc2nnc(-c3cccnc3)o2)cc1 (centres unmarked) | 11.9
COc1ccccc1COn1c(=O)c(-c2ccco2)[n+]([O-])c2ccccc21 | 5.96
COc1ccc2nc(N3CCOCC3)cc(C)c2c1 | -0.452
O=C(CN1CCOCC1)N1CCN(c2nnc(-c3ccccc3)c3ccccc23)CC1 | 7.35
CCC(C(=O)Nc1cc(C)cc(C)n1)c1ccccc1 (centres unmarked) | -23.6
CC(=O)Nc1ccccc1C(=O)C(=O)Nc1cccc(C(=O)NCc2ccccc2)c1 | -32.6
Cc1c(/C=N/NC(=O)c2cc(Br)ccc2O)c(=O)n(C)c(=O)n1C | 3.23
COc1ccc(C(=O)NC2CC2)cc1OC1CCN(C/C=C/c2ccccc2)CC1 | -79.9
Cc1ccc2nc(N/N=C\c3ccc([N+](=O)[O-])o3)nc(-c3ccccc3)c2c1 | -72.6
